From PubChem BioAssay
TrxR1 substrate: substrates of rat thioredoxin reductase 1. Potency, µM (doses to about 114 µM), inactives show at the top dose activity change, negative = substrate turnover. 0.01% of 390,000 active. purified TrxR1 substrate turnover, NADPH consumption readout. AID 588456; further: potency means the concentration at half of the fitted maximal effect; on the % scale 0 is the no-effect control and ±100 the full control effect; nearly all actives have a fitted effect of over 50% in size
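Rat TrxR1, dispensed at 90 nM, was prereduced with 400 uM NADPH (final) for 5 min at ~22 deg C, then incubated with compound 15 min before 400 uM selenite. A first-read NADPH fluorescence drop versus no-compound background flagged substrates.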
Vif-A3F inh: blocks the Vif interaction with APOBEC3F. AID 602313. 0.2% of 390,000 active. Potency, µM (titrated, usually from 46.1 µM), for inactives: top-dose activity, negative = active. HeLa A3F-eYFP + Vif (tagged APOBEC3F with the HIV-1 protein that degrades it), YFP fluorescence increase; further: potency means the concentration at half of the fitted maximal effect; % of control where 0% means no effect; nearly all actives have a fitted effect of over 65% in size
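HeLa cells stably expressing A3F-eYFP plus Vif, plated and incubated overnight at 37 deg C, then exposed to compounds overnight at 37 deg C. Blocked degradation read as raised yellow fluorescence (Ex 488/Em 500-530).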
Vif-A3G inh: blocks the Vif interaction with human APOBEC3G | Q9HC16 | HeLa A3G-eYFP + Vif (tagged APOBEC3G with the HIV-1 protein that degrades it), YFP fluorescence, overnight | Potency, µM (top dose mostly 46.1 µM), for inactives: top-dose activity, negative = active, actives largely listed as inhibitors | 0.076% of 410,000 active | AID 602310; further: potency means the concentration at half of the fitted maximal effect; on the % scale 0 is the no-effect control and ±100 the full control effect; nearly all actives have a fitted effect of over 60% in size
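Read-out is eYFP fluorescence (Ex 488/Em 500-530) from Vif-expressing HeLa A3G-eYFP cells; more signal means A3G escaped Vif-mediated degradation. Cells plated overnight, compound pinned in, incubated overnight at 37 deg C.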
TrxR1 inh-1: inhibitors of rat thioredoxin reductase 1; O89049; recombinant rTrxR1, NADPH fluorescence consumption, selenite substrate; AID 588453; Potency, µM (top dose mostly 114 µM), for the others: at the highest dose activity change, negative = inhibition, usual class: inhibitors; 1% of 390,000 active; further: potency means the concentration at half of the fitted maximal effect; on the % scale 0 is the no-effect control and ±100 the full control effect; nearly all actives have a fitted effect of over 65% in size
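Rat TrxR1 (90 nM in the dispensed reagent) was pre-reduced with 400 uM NADPH for 5 min at room temperature, then incubated with compound for 15 min. After 400 uM selenite was added, NADPH fluorescence (Ex 340/Em 450 nm) was followed for 8 min.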
VDR inhibitor: vitamin D3 receptor (human) inhibition; Potency, µM, for inactives: max response, negative = inhibition, actives largely listed as inhibitors; 0.93% of 400,000 active; VDR-SRC2-3 peptide fluorescence polarization, 2 h; P11473; further: potency means the concentration at half of the fitted maximal effect; on the % scale 0 is the no-effect control and ±100 the full control effect
Target sequence (P11473 whole entry, looked up): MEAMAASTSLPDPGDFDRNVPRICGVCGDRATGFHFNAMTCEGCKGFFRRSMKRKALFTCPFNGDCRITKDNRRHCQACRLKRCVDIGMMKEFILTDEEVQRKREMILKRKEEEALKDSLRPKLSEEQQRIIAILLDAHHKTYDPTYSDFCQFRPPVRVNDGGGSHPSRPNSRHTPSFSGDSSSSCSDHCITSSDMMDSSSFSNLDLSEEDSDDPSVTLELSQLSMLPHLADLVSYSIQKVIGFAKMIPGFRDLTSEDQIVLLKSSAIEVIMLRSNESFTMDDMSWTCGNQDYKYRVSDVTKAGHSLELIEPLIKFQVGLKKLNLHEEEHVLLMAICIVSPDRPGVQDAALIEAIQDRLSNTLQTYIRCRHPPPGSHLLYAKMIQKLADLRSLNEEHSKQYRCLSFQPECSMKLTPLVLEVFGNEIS
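Inhibition of the VDR/SRC2-3 peptide interaction is quantified by fluorescence polarization. Compounds (23 nl, pintool) incubate with the reagents for 2 hours at ambient room temperature.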
TRb SRC2 Alpha: disrupts human TRb binding to SRC2 peptide in AlphaScreen. 50% of 30 active. Potency, µM. shares compounds with TrxR1 inh-1. AlphaScreen TRb LBD-SRC2 peptide binding, luminescence; calls by dose curve
HepG2 viability: reduces HepG2 viability in TRb-SRC2 counter-screen; shares compounds with TrxR1 inh-1; HepG2 viability, ATP luminescence (CellTiter-Glo), 72 h; Potency, µM; 50% of 40 active; calls by dose curve
AR SRC2 FP: disrupts human androgen receptor binding to SRC2 peptide; shares compounds with TrxR1 inh-1; AR-LBD Tx-SRC2-3 fluorescence polarization, 3 h; calls only; 25 tested, under 10 active; AID 2448; call rule not given here
PPARg-DRIP2 inh: PPARg-DRIP2 (human) interaction inhibition, selectivity; Potency, µM; PPARg LBD / Texas Red DRIP-2 peptide, fluorescence polarization, 3 h; AID 2449; 25 tested, under 10 active; shares compounds with TrxR1 inh-1; calls by dose curve
VDR SRC2 FP: selectivity of TRb-SRC2 inhibitors: human vitamin D receptor-SRC2 inhibition. shares compounds with TrxR1 inh-1. VDR LBD/SRC2-3 peptide, fluorescence polarization, 3 h. Potency, µM. 25 tested, under 10 active. AID 2455; calls by dose curve
TRb-SRC2 FP Fluo: confirmation of human TRb-SRC2 interaction inhibitors; Potency, µM; TRb LBD / fluorescein-SRC2 peptide, fluorescence polarization; 20 tested, under 10 active; shares compounds with TrxR1 inh-1; call rule not given here
GR counterassay: inhibits human glutathione reductase in TrxR1 counterassay; activity change, negative = inhibition, % at 57.1 µM; shares compounds with TrxR1 inh-1; 55 tested, under 10 active; purified GR, DTNB reduction absorbance 405 nm kinetic
TrxR1 inh-2: validation of rat thioredoxin reductase 1 inhibitors. shares compounds with TrxR1 inh-1. recombinant TrxR1, NADPH fluorescence consumption, selenite substrate. Potency, µM, actives largely listed as inhibitors. 50% of 55 active
TrxR1 insulin MOA: TrxR1 inhibitors: insulin reduction mechanism-of-action test. Potency, µM. shares compounds with TrxR1 inh-1. 20% of 55 active. AID 652037. TrxR1 Trx-coupled insulin reduction, NADPH absorbance 340 nm;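 active means compounds with a measured potency under 100 micromolar; inconclusive means filed, but no rule given; inactive means potency at or above that, or unmeasurable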
TrxR1 inh-3: blocks rat TrxR1 reduction of DTNB. shares compounds with TrxR1 inh-1. purified TrxR1, DTNB reduction, A412. Potency, µM. 90% of 55 active. AID 652256;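 active means a half-inhibiting concentration could be measured and was below 100 µM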
Starred values were filed as active, the others as inactive; i = inactive; ? = inconclusive; / = no result given; [ ] = remark or other dose. Compounds with a hit are over-represented: about 1.8% of the library has one in this group of screens. Unless noted, the call rests on the fitted dose curve; in most records, active means well fitted curve in the direction sought with a large enough effect; inconclusive means small, poorly fitted or top-dose-only effect, or another doubt; inactive means no such curve, though single readings can be large; an effect the other way counts as inactive or inconclusive.

SMILES	TrxR1 substrate	Vif-A3F inh	Vif-A3G inh	TrxR1 inh-1	VDR inhibitor	HepG2 viability	GR counterassay	TrxR1 inh-2	TrxR1 insulin MOA	TrxR1 inh-3	others
Cc1ccc(C)c(NC(=S)NCCc2ccc(F)cc2)c1	-4.1%	?	6.8%	-0.9%	-5.3%	/	/	/	/	/
COC(=O)C1=C(C)N(CCc2c[nH]c3ccccc23)C(=O)/C1=C\N(C)C	-8.9%	13.3%	-5.5%	10µM*	?	/	-1.5	9.47*	36µM*	0.122µM*
CCC(OC(=O)c1ccc(S(C)(=O)=O)c([N+](=O)[O-])c1)C(=O)NC1C2CC3CC(C2)CC1C3 (centres undefined)	/	/	-7.6%	/	/	7.6µM*	/	/	/	/
O=C(NC(=S)Nc1ccc(N2CCOCC2)cc1)c1cccc(Cl)c1	-10.7%	0.2%	1.9%	10µM*	-24.7%	/	-4.0	5.32*	i	2.56µM*
Cc1cccc2cc(CN(Cc3ccccc3)Cc3nnnn3Cc3ccccc3)c(=O)[nH]c12	22.5%	/	1.1%	-21.9%	-6.1%	/	/	/	/	/
COc1cccc(CNC(=O)COC(=O)c2ccc(S(C)(=O)=O)c([N+](=O)[O-])c2)c1	0.5%	/	2.8%	1.26µM*	-2.8%	i	/	/	/	/	TRb SRC2 Alpha=i;AR SRC2 FP=i;PPARg-DRIP2 inh=i;VDR SRC2 FP=i;TRb-SRC2 FP Fluo=i
CC(NC(=O)/C(C#N)=C/c1ccc(OCC(=O)O)cc1)c1ccccc1 (centres undefined)	-19.6%	5.2%	0.9%	-23.3%	-32.8%	/	/	/	/	/
CC(OC(=O)c1ccc(S(C)(=O)=O)c([N+](=O)[O-])c1)C(=O)NC1C2CC3CC(C2)CC1C3 (centres undefined)	/	/	-18.4%	/	/	8.2µM*	/	/	/	/
COc1ccccc1-c1nnc(C2CCN(S(=O)(=O)c3ccc(CC(C)C)cc3)CC2)o1	0.1%	1.9%	1.8%	7.9%	2.4%	/	/	/	/	/
COc1cc2nc(CC(O)c3nc4cc(OC)c(OC)cc4[nH]3)[nH]c2cc1OC (centres undefined)	11.9%	/	-4.9%	25.4%	/	/	/	/	/	/
C[C@@H]1CC=C[C@H]2[C@H]1C(=O)N(Cc1ccccc1)[C@H]2c1ccc2ccccc2c1Br	-8.8%	-3.6%	-18.4%	15.8µM*	-29.6%	/	-11.2	5.32*	i	0.95µM*
O=C(CNC(=O)c1cccnc1)c1ccc(F)cc1	-0.6%	/	0.1%	-0.5%	/	/	/	/	/	/
